From the supplement of paper PMC9492666
Structures can show the parent of a compound that is named as a salt.

Legend:
HCC1937 = assay: relative cell viability, compound alone, vs DMSO (fraction of DMSO control); higher = less growth inhibition; conditions: 72 h
MDA-MB-231 = assay: as above; conditions: 72 h
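Also: viability read out with the CCK-8 kit in 96-well plates, screening a set of 303 compounds acting on lipid metabolism targets.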

Compound | relative cell viability (HCC1937) | relative cell viability (MDA-MB-231)
O=C(CN1CCN(C(=O)c2ccco2)CC1)Nc1cc(C(F)(F)F)ccc1Cl | 0.767 | 0.892
CCCCCCCCCCCCCCCC(=O)NCCO [Palmidrol] | 1.39 | 1.13
CC(C)Cc1ccc([C@H](C)C(=O)O)cc1 [Dexibuprofen] | 1.36 | 0.905
O=C(O)c1cc(F)c2nc(N3[C@@H]4CC[C@H]3C[C@@H](OCc3c(-c5ccccc5OC(F)(F)F)noc3C3CC3)C4)sc2c1 [Tropifexor] | 1.05 | 0.971
Cc1cc(N2C[C@@H](C)N[C@@H](C)C2)ncc1-c1ccc(-c2nc3c(ccn3C)c(=O)[nH]2)cc1 | 0.855 | 1.05
CC(C)c1onc(-c2c(Cl)cccc2Cl)c1COc1ccc(/C=C/c2cccc(C(=O)O)c2)c(Cl)c1 | 1.03 | 0.968
N=C(N)NC(=N)NCCc1ccccc1 [Phenformin hydrochloride] | 0.76 | 0.868
COc1c(/C=C/C(=O)c2ccc(O)cc2)ccc(O)c1CC=C(C)C | 1.06 | 0.885
CCCc1cc(-c2nc(-c3ccc(C)cc3)cs2)ccn1 [Fatostatin] | 0.733 | 0.745
CS(=O)(=O)c1ccc(-c2nnc(/C=C/c3nnc(-c4ccc(C#N)cc4)o3)n2-c2ccccc2Cl)nc1 | 1.07 | 0.851
O=c1c(O[C@@H]2O[C@H](CO)[C@@H](O)[C@H](O)[C@H]2O)c(-c2ccc(O)cc2)oc2cc(O)cc(O)c12 [Astragalin] | 0.937 | 0.984
Nc1ccc(C(=O)O)c(O)c1 [Aminopar] | 1.1 | 0.911
O=S(=O)(c1ccccc1)N(CC(F)(F)F)c1ccc(C(O)(C(F)(F)F)C(F)(F)F)cc1 | 0.957 | 1.23
CC(C)[C@H]1CC[C@H](C(=O)N[C@H](Cc2ccccc2)C(=O)O)CC1 [Nateglinide] | 0.682 | 0.869
CC(C)C1=CC2=CC[C@@H]3[C@](C)(CCC[C@@]3(C)C(=O)O)[C@H]2CC1 [Abietic Acid] | 1.02 | 1.07
O=C(Nc1ccc(C(O)(C(F)(F)F)C(F)(F)F)cc1)c1ccc(C(F)(F)F)cc1 | 0.54 | 0.631
O=c1c(-c2ccc(O)cc2)coc2cc(O)ccc12 [Daidzein] | 1.13 | 0.863
O=C(O)/C=C/c1ccc(O)c(O)c1 [Caffeic Acid] | 0.72 | 0.874
N[C@@H](Cc1c[nH]cn1)C(=O)O [histidine] | 1.05 | 1.03
CCCc1cc(-c2nc(-c3ccc(NS(C)(=O)=O)cc3)cs2)ccn1 | 0.669 | 0.926
CCC(=O)Nc1cccc(Oc2nc(Nc3ccc(N4CCN(C)CC4)cc3OC)ncc2Cl)c1 | 0.48 | 0.559
CCN(CC)CCN(Cc1ccc(-c2ccc(C(F)(F)F)cc2)cc1)C(=O)Cn1c(SCc2ccc(F)cc2)nc(=O)c2c1CCC2 [Darapladib] | 0.0924 | 0.22
